Source: PubChem BioAssay AID1159580 (chemical genetic matrix, 2015)
“And” between values parts separate entries of the source, which are not always exact repeats. Equal entries are not always repeated. Out of some 5,500 compounds screened, about 2,000 (36%) were called active. Roughly 18% stayed inconclusive and do not appear here. The list shows a part of the results. Unmarked numbers belong to inactive results. Cut-off read from the data, not from the text of the source: active = normalized growth mostly below about 0.91 (no sharp cut-off); inconclusive = no clear call, values can overlap the other calls; inactive = mostly above about 0.92.

Experiment: chemical genetic growth profiling, strain panel (AID 1159580);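 note: tested at 20 µM; growth read once vehicle control cultures reached saturation at 30 °C; 1 = growth at the plate median or of vehicle wells; lower values mean less growth of the strain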
Settings: S. cerevisiae deletion strains, growth OD

COc1ccc(C2CC(=O)c3ccc(OC)cc3O2)cc1 (centres undefined)
normalized growth (locus YAL021C, strain ccr4, hits give low values): 0.953
normalized growth (locus YAL026C, strain drs2, hits give low values): 0.939
normalized growth (locus YAL030W, strain snc1, hits give low values): 0.954
normalized growth (locus YBL061C, strain skt5, hits give low values): 0.948
normalized growth (locus YBR009C, strain hhf1, hits give low values): 0.854 (active)
normalized growth (locus YBR021W, strain FUR4, hits give low values): 0.805 (active)
normalized growth (locus YBR023C, strain chs3, hits give low values): 0.915
normalized growth (locus YBR171W, strain sec66, hits give low values): 0.936
normalized growth (locus YBR229C, strain ROT2, hits give low values): 0.963
normalized growth (locus YBR231C, strain swc5, hits give low values): 0.921
normalized growth (locus YBR279W, strain paf1, hits give low values): 0.95
normalized growth (locus YCL011C, strain gbp2, hits give low values): 0.928
normalized growth (locus YCL016C, strain dcc1, hits give low values): 0.939
normalized growth (locus YCL029C, strain bik1, hits give low values): 0.923
normalized growth (locus YCL061C, strain MRC1, hits give low values): 0.932
normalized growth (locus YCL069W, strain vba3, hits give low values): 0.961
normalized growth (locus YCR088W, strain abp1, hits give low values): 0.957
normalized growth (locus YDL005C, strain med2, hits give low values): 0.96
normalized growth (locus YDL035C, strain GPR1, hits give low values): 0.872
normalized growth (locus YDL040C, strain nat1, hits give low values): 0.956
normalized growth (locus YDL074C, strain BRE1, hits give low values): 0.689 (active)
normalized growth (locus YDL101C, strain DUN1, hits give low values): 0.9
normalized growth (locus YDL185W, strain tfp1, hits give low values): 0.938
normalized growth (locus YDL192W, strain arf1, hits give low values): 0.891 (active)
normalized growth (locus YDR001C, strain nth1, hits give low values): 0.951
normalized growth (locus YDR069C, strain doa4, hits give low values): 0.953
normalized growth (locus YDR101C, strain arx1, hits give low values): 0.93
normalized growth (locus YDR137W, strain rgp1, hits give low values): 0.966
normalized growth (locus YDR159W, strain sac3, hits give low values): 0.929
normalized growth (locus YDR162C, strain NBP2, hits give low values): 0.74 (active)
normalized growth (locus YDR195W, strain ref2): 1.19 [resistant] (active)
normalized growth (locus YDR297W, strain sur2, hits give low values): 0.948
normalized growth (locus YDR318W, strain mcm21, hits give low values): 0.906 (active)
normalized growth (locus YDR334W, strain swr1, hits give low values): 0.961
normalized growth (locus YDR335W, strain msn5, hits give low values): 0.953
normalized growth (locus YDR388W, hits give low values): 0.955
normalized growth (locus YDR392W, strain spt3, hits give low values): 0.538 (active)
normalized growth (locus YDR502C, strain sam2, hits give low values): 0.882 (active)
normalized growth (locus YEL003W, strain gim4, hits give low values): 0.94
normalized growth (locus YEL037C, strain rad23, hits give low values): 0.962
normalized growth (locus YEL061C, strain CIN8 (second series), hits give low values): 0.967
normalized growth (locus YEL061C, strain CIN8, hits give low values): 0.905 (active)
normalized growth (locus YER015W, strain faa2, hits give low values): 0.96
normalized growth (locus YER016W, strain bim1, hits give low values): 0.963
normalized growth (locus YER110C, hits give low values): 0.937
normalized growth (locus YER111C, strain swi4, hits give low values): 0.959
normalized growth (locus YER155C, strain BEM2 (second series), hits give low values): 0.683 (active)
normalized growth (locus YER155C, strain BEM2, hits give low values): 0.979
normalized growth (locus YER167W, strain BCK2, hits give low values): 0.89 (active)
normalized growth (locus YFR010W, strain ubp6, hits give low values): 0.954
normalized growth (locus YGL078C, strain dbp3, hits give low values): 0.958
normalized growth (locus YGL086W, strain mad1, hits give low values): 0.898 (active)
normalized growth (locus YGL167C, strain pmr1, hits give low values): 0.938
normalized growth (locus YGL173C, strain kem1, hits give low values): 0.931
normalized growth (locus YGL227W, strain vid30, hits give low values): 0.959
normalized growth (locus YGL240W, strain doc1, hits give low values): 0.786 (active)
normalized growth (locus YGL248W, strain PDE1, hits give low values): 0.843 (active)
normalized growth (locus YGL253W, strain hxk2, hits give low values): 0.891 (active)
normalized growth (locus YGR135W, strain pre9, hits give low values): 0.857 (active)
normalized growth (locus YGR229C, strain SMI1, hits give low values): 0.504 (active)
normalized growth (locus YGR252W, strain gcn5, hits give low values): 0.628 (active)
normalized growth (locus YHR013C, strain ard1, hits give low values): 0.866
normalized growth (locus YHR027C, strain rpn1, hits give low values): 0.965
normalized growth (locus YHR030C, strain SLT2, hits give low values): 0.744 (active) and 0.843 (active)
normalized growth (locus YHR079C, strain IRE1 (second series), hits give low values): 0.97
normalized growth (locus YHR079C, strain IRE1, hits give low values): 0.878
normalized growth (locus YHR094C, strain hxt1, hits give low values): 0.956
normalized growth (locus YHR129C, strain ARP1, hits give low values): 0.882 (active)
normalized growth (locus YHR142W, strain chs7, hits give low values): 0.842 (active)
normalized growth (locus YHR200W, strain rpn10, hits give low values): 0.929
normalized growth (locus YIL066C, strain RNR3, hits give low values): 0.793 (active)
normalized growth (locus YIL073C, strain SPO22, hits give low values): 0.772
normalized growth (locus YIL125W, strain kgd1, hits give low values): 0.94
normalized growth (locus YIR030C, strain dcg1, hits give low values): 0.92 (active)
normalized growth (locus YJL092W, strain hpr5, hits give low values): 0.957
normalized growth (locus YJL095W, strain BCK1 (second series), hits give low values): 0.927
normalized growth (locus YJL095W, strain BCK1, hits give low values): 0.523 (active) and 0.838 (active)
normalized growth (locus YJL115W, strain asf1, hits give low values): 0.954
normalized growth (locus YJL129C, strain trk1, hits give low values): 0.992
normalized growth (locus YJL134W, strain LCB3, hits give low values): 0.975
normalized growth (locus YJL154C, strain vps35, hits give low values): 0.977
normalized growth (locus YJL164C, strain tpk1, hits give low values): 0.898 (active)
normalized growth (locus YJL166W, strain qcr8, hits give low values): 0.859 (active)
normalized growth (locus YJL168C, strain set2, hits give low values): 0.95
normalized growth (locus YJL187C, strain SWE1 (second series), hits give low values): 0.868
normalized growth (locus YJL187C, strain SWE1, hits give low values): 0.948
normalized growth (locus YJR043C, strain POL32, hits give low values): 0.861
normalized growth (locus YJR066W, strain TOR1, hits give low values): 0.805 (active)
normalized growth (locus YKL009W, strain mrt4, hits give low values): 0.862 (active)
